# Results published in PubChem BioAssay (EPA / NIEHS).
# Records with an inconclusive call do not appear. Activity calls are given as the source filed them. How the source made its calls: active means hit-call score of the fitted dose curve at least 0.9, where 1 is the maximum; inconclusive means response in the unintended direction; inactive means score below 0.9.
# Assays:
# [1] = TOX21_p53_BLA_p2_viability: Viability Assessment in the Tox21 HCT-116 p53 Agonism Beta-lactamase Assay, Phase 2 (AID 2283591);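 further: compound exposure lasted 16 h at 37 °C; actives lower the ATP signal meaning cytotoxicity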
# Procedure, shortened: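 HCT-116 p53-bla cells (4000/well) rested 5 h at 37C, then received compounds in DMSO (217-fold dilution) for 16 h at 37C, 5% CO2. After the CCF4 read, CellTiter-Glo was added; ATP luminescence was read after 30 min at room temperature.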
# [2] = biological target: Cellular tumor antigen p53 (Homo sapiens) (UniProt P04637); experiment: TOX21_p53_BLA_p2_ratio: Tox21 HCT-116 p53 Agonism Beta-lactamase Assay, Ratio, Phase 2 (AID 2283592)
# Chain of Cellular tumor antigen p53 (Homo sapiens) (P04637 whole entry, looked up): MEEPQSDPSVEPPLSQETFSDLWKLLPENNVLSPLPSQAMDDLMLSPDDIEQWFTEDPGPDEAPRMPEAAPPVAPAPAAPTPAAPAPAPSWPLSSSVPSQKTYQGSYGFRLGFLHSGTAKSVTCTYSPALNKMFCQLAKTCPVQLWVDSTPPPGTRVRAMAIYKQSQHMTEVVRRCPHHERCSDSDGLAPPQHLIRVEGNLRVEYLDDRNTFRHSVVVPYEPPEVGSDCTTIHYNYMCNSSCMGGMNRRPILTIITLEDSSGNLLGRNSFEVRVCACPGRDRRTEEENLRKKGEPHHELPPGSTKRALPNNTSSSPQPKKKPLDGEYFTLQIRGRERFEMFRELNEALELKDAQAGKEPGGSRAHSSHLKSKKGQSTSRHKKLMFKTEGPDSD
# Procedure, shortened: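 Human colon HCT116 cells with an inducible p53 beta-lactamase reporter are exposed to test chemicals for 16 h at 37C. Reporter induction is read as the 460/530 nm emission ratio after CCF4-AM loading, normalized to DMSO.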
# [3] = biological target: Cellular tumor antigen p53 (Homo sapiens) (UniProt P04637); experiment: TOX21_p53_BLA_p3_ratio: Tox21 HCT-116 p53 Agonism Beta-lactamase Assay, Ratio, Phase 3 (AID 2283596)
# Procedure, shortened: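 HCT116 p53-bla cells (4000/well) given compound in DMSO (217-fold dilution) after 5 h, incubated 16 h at 37C. CCF4-AM substrate 2 h at room temperature; 460/530 nm emission ratio, gain fitted against DMSO.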
# [4] = TOX21_p53_BLA_p4_viability: Viability Assessment in the Tox21 HCT-116 p53 Agonism Beta-lactamase Assay, Phase 4 (AID 2283597);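 further: hits lower the luminescence signal meaning cytotoxicity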
# Procedure, shortened: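 Luminescent ATP readout (CellTiter-Glo, 30 min, room temperature) in the same wells as the p53 bla ratio. HCT116 cells were treated for 16 h at 37C with DMSO-dissolved compounds.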
# [5] = biological target: Cellular tumor antigen p53 (Homo sapiens) (UniProt P04637); experiment: TOX21_p53_BLA_p5_ratio: Tox21 HCT-116 p53 Agonism Beta-lactamase Assay, Ratio, Phase 5 (AID 2283599)
# Procedure, shortened: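 HCT-116 cells carrying a p53-inducible beta-lactamase reporter were seeded at 4000 cells/well and dosed after 5 h with compound in DMSO (217-fold dilution). After 16 h at 37C, CCF4-AM substrate was added for 2 h, and the 460/530 nm emission ratio was scored as gain-of-signal versus DMSO.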
# [6] = TOX21_p53_BLA_p5_viability: Viability Assessment in the Tox21 HCT-116 p53 Agonism Beta-lactamase Assay, Phase 5 (AID 2283600)
# Procedure, shortened: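 Seeded cells (4000/well) settle 5 h before compound addition. Plates then incubate 16 h at 37C, receive FRET substrate for 2 h, and finally CellTiter-Glo, with luminescence measured after a 30 min room-temperature incubation.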
# [7] = biological target: Cellular tumor antigen p53 (Homo sapiens) (UniProt P04637); experiment: TOX21_p53_BLA_p4_ratio: Tox21 HCT-116 p53 Agonism Beta-lactamase Assay, Ratio, Phase 4 (AID 2283601)
# Procedure, shortened: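 HCT116 cells carrying an inducible beta-lactamase reporter were plated at 4000 cells/well, rested 5 h, then exposed to compounds in DMSO (217-fold dilution) for 16 h at 37C. CCF4-AM substrate was loaded 2 h at room temperature; 460/530 nm emission ratio scored gain-of-signal versus DMSO.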
# THRB (gene 7068) [8] = biological target: THRB (gene 7068) (UniProt P10828); experiment: TOX21_TRB_BLA_Antagonist_Followup_ratio: Tox21 Thyroid Hormone Receptor beta Antagonism Beta-lactamase (BLA) Follow-Up Assay, Ratio (AID 2283958)
# Chain of THRB (gene 7068) (P10828 whole entry, looked up, the tested form may be a part): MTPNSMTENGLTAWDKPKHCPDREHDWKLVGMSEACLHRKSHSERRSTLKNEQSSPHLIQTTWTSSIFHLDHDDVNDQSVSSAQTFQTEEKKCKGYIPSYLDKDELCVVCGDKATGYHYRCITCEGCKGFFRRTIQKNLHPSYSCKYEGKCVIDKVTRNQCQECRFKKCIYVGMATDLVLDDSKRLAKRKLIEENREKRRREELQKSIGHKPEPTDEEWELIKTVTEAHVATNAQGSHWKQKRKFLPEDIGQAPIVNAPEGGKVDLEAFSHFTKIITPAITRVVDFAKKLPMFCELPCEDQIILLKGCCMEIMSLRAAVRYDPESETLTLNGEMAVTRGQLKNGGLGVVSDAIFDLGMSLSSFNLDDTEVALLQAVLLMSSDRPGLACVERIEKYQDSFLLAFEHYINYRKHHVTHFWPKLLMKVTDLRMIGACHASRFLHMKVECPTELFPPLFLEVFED
# Procedure, shortened: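 In this antagonist-mode follow-up, a stably integrated GAL4-TRβ LBD fusion drives a UAS-beta-lactamase reporter in HEK293T cells. Loss of ratio signal relative to DMSO after 18 h treatment indicates activity; parallel CellTiter-Glo flags cytotoxicity.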
# [9] = TOX21_TRB_BLA_Antagonist_Followup_viability: Viability Assessment in the Tox21 Thyroid Hormone Receptor beta Antagonism Beta-lactamase (BLA) Follow-Up Assay (AID 2283961)
# Procedure, shortened: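 In the same wells as the reporter read, cell health was gauged by CellTiter-Glo ATP luminescence, with signal loss indicating reduced viability. Cells had been exposed to test compounds for 18 h.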
# THRB (gene 7068) [10] = biological target: THRB (gene 7068) (UniProt P10828); experiment: TOX21_TRB_COA_Antagonist_Followup_ratio: Tox21 Thyroid Hormone Receptor beta Antagonism through Coactivator Recruitment Follow-Up Assay, Ratio (AID 2283967)
# Procedure, shortened: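 Cell-free TR-FRET coactivator recruitment with GST-tagged TRβ LBD (5.0 nM) and fluorescein-labeled SRC-2 peptide (200 nM) detected by terbium anti-GST antibody (2 nM). The 520:495 nm emission ratio was normalized to DMSO (0%) and T3 (100%).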
# [11] = biological target: Retinoic acid receptor RXR-alpha (Homo sapiens) (UniProt P19793); experiment: TOX21_TR_RXR_BLA_Antagonist_Followup_ratio: Tox21 Thyroid Hormone Receptor beta Retinoid X Receptor alpha (RXRa) Antagonism Beta-lactamase (BLA) Follow-Up Assay, Ratio (AID 2283972)
# Chain of Retinoic acid receptor RXR-alpha (Homo sapiens) (P19793 whole entry, looked up): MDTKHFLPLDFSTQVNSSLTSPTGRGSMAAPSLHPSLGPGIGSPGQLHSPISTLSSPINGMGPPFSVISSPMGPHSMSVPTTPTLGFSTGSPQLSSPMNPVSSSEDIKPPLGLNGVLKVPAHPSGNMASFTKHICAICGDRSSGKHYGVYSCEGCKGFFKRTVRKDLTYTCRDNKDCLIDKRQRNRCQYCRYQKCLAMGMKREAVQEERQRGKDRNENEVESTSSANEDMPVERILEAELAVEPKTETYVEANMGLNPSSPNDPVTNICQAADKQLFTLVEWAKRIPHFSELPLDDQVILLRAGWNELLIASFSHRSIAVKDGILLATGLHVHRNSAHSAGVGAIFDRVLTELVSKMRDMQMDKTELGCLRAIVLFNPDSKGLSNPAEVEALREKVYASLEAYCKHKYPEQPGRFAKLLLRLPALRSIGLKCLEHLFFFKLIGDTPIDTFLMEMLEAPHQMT
# Procedure, shortened: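 Compounds were tested in triplicate at 11 concentrations on RXRa-bla HEK293T cells for 16 h. Substrate cleavage ratio, normalized to DMSO, gave the endpoint.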
# [12] = TOX21_TR_RXR_BLA_Antagonist_Followup_viability: Viability Assessment in the Tox21 Thyroid Hormone Receptor beta Retinoid X Receptor alpha (RXRa) Antagonism Beta-lactamase (BLA) Follow-Up Assay (AID 2283979)
# Procedure, shortened: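 RXRa-UAS-bla HEK293T cells seeded 2,500/well in phenol red-free DMEM with 2% charcoal-stripped FBS, attached 5 h, then exposed to compounds at 11 concentrations in triplicate for 16 h at 37C/5% CO2. Viability read by CellTiter-Glo ATP luminescence; bidirectional fit versus DMSO.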
smiles,measurement,setting,value
C=CC1=C(C)C2=CC3=NC(=C(CC(=O)[O-])C4=NC(=C(C)C4=C([O-])[O-])C=c4[n-]c(c(C)c4CC)=CC1=N2)[C@@H](CCC(=O)[O-])[C@@H]3C.[Cu+2].[Na+].[Na+].[Na+],outcome,[1],inactive
same,outcome,[2],inactive
same,outcome,[3],inactive
same,outcome,[4],inactive
same,outcome,[5],inactive
same,outcome,[6],inactive
same,outcome,[7],inactive
CCOC(=O)OC(C)OC1=C(C(=O)Nc2ccccn2)N(C)S(=O)(=O)c2ccccc21 (stereo unspecified),outcome,[1],inactive
same,outcome,[2],inactive
same,outcome,[3],inactive
same,outcome,[4],inactive
same,outcome,[5],inactive
same,outcome,[6],inactive
same,outcome,[7],inactive
c1ccc(CN(CC2=NCCN2)c2ccccc2)cc1,outcome,[1],inactive
same,outcome,[2],inactive
same,outcome,[3],inactive
same,outcome,[4],inactive
same,outcome,[5],inactive
same,outcome,[6],inactive
same,outcome,[7],inactive
NCCNCCNCCN,outcome,[1],inactive
same,outcome,[2],inactive
same,outcome,[3],inactive
same,outcome,[4],inactive
same,outcome,[5],inactive
same,outcome,[6],inactive
same,outcome,[7],inactive
CC(CN(C)C)C(C)(O)Cc1ccc(Cl)cc1 (stereo unspecified),outcome,[1],inactive
same,outcome,[2],inactive
same,outcome,[3],inactive
same,outcome,[4],inactive
same,outcome,[5],inactive
same,outcome,[6],inactive
same,outcome,[7],inactive
CC(Cl)C(Cl)Cl (stereo unspecified),outcome,[1],inactive
same,outcome,[2],inactive
same,outcome,[3],inactive
same,outcome,[4],inactive
same,outcome,[5],inactive
same,outcome,[6],inactive
same,outcome,[7],inactive
Cc1ncc(CO)c(CN)c1O,outcome,[1],inactive
same,outcome,[2],inactive
same,outcome,[3],inactive
same,outcome,[4],inactive
same,outcome,[5],inactive
same,outcome,[6],inactive
same,outcome,[7],inactive
C[C@H]1[C@@H](OC(=O)CCC(=O)O)O[C@@H]2OC3(C)CC[C@H]4[C@H](C)CC[C@@H]1[C@@]24OO3,outcome,[1],inactive
same,outcome,[2],inactive
same,outcome,[3],inactive
same,outcome,[4],inactive
same,outcome,[5],inactive
same,outcome,[6],inactive
same,outcome,[7],inactive
CC(=O)N/N=C/c1ccc([N+](=O)[O-])o1,outcome,[1],inactive
same,AC50,[2],42.3 µM (active)
same,outcome,[3],inactive
same,AC50,[4],40.9 µM (active)
same,AC50,[5],34.9 µM (active)
same,outcome,[6],inactive
same,AC50,[7],41.3 µM (active)
Brc1c2ccccc2cc2ccccc12,outcome,[1],inactive
same,outcome,[2],inactive
same,outcome,[3],inactive
same,outcome,[4],inactive
same,outcome,[5],inactive
same,outcome,[6],inactive
same,outcome,[7],inactive
CCCCCN(CCCCC)C(=O)C(CCC(=O)O)NC(=O)c1ccc(Cl)c(Cl)c1 (stereo unspecified),outcome,[1],inactive
same,outcome,[2],inactive
same,outcome,[3],inactive
same,outcome,[4],inactive
same,outcome,[5],inactive
same,outcome,[6],inactive
same,outcome,[7],inactive
NCCCCCC(=O)O,outcome,[1],inactive
same,outcome,[2],inactive
same,outcome,[3],inactive
same,outcome,[4],inactive
same,outcome,[5],inactive
same,outcome,[6],inactive
same,outcome,[7],inactive
CCOC(=O)c1cccc(N)c1,outcome,[1],inactive
same,outcome,[2],inactive
same,outcome,[3],inactive
same,outcome,[4],inactive
same,outcome,[5],inactive
same,outcome,[6],inactive
same,outcome,[7],inactive
N[C@@H](CSSC[C@H](N)C(=O)O)C(=O)O,outcome,[1],inactive
same,outcome,[2],inactive
same,outcome,[3],inactive
same,outcome,[4],inactive
same,outcome,[5],inactive
same,outcome,[6],inactive
same,outcome,[7],inactive
Cc1ccccc1C(=O)N1CC/C(=N\OS(=O)(=O)O)c2ccc(Cl)cc21,outcome,[1],inactive
same,outcome,[2],inactive
same,outcome,[3],inactive
same,outcome,[4],inactive
same,outcome,[5],inactive
same,outcome,[6],inactive
same,outcome,[7],inactive
S=C1SCN(Cc2ccccc2)CN1Cc1ccccc1,outcome,[1],inactive
same,outcome,[2],inactive
same,outcome,[3],inactive
same,outcome,[4],inactive
same,outcome,[5],inactive
same,outcome,[6],inactive
same,outcome,[7],inactive
CC1(C)C[C@@H]1C(=O)N/C(=C\CCCCSC[C@H](N)C(=O)O)C(=O)O,outcome,[1],inactive
same,outcome,[2],inactive
same,outcome,[3],inactive
same,outcome,[4],inactive
same,outcome,[5],inactive
same,outcome,[6],inactive
same,outcome,[7],inactive
CCN(CC)CCOCCOC(=O)C(CC)(CC)c1ccccc1,outcome,[1],inactive
same,outcome,[2],inactive
same,outcome,[3],inactive
same,outcome,[4],inactive
same,outcome,[5],inactive
same,outcome,[6],inactive
same,outcome,[7],inactive
CC1=CC(=O)CC(C)(C)C1=O,outcome,[1],inactive
same,outcome,[2],inactive
same,outcome,[3],inactive
same,outcome,[4],inactive
same,outcome,[5],inactive
same,outcome,[6],inactive
same,outcome,[7],inactive
[O-][N+](=Nc1ccccc1)c1ccccc1,outcome,[1],inactive
same,outcome,[2],inactive
same,outcome,[3],inactive
same,outcome,[4],inactive
same,outcome,[5],inactive
same,outcome,[6],inactive
same,outcome,[7],inactive
COc1ccc(OC)c(C(O)CNC(=O)CN)c1 (stereo unspecified),outcome,[1],inactive
same,outcome,[2],inactive
same,outcome,[3],inactive
same,outcome,[4],inactive
same,outcome,[5],inactive
same,outcome,[6],inactive
same,outcome,[7],inactive
CCCCC1C(=O)N(c2ccccc2)N(c2ccc(O)cc2)C1=O (stereo unspecified),AC50,[1],19 µM (active)
same,AC50,[2],15.8 µM (active)
same,outcome,[3],inactive
same,AC50,[4],17 µM (active)
same,AC50,[5],15.4 µM (active)
same,outcome,[6],inactive
same,outcome,[7],inactive
CC1=Nc2ccccc2C1(C)C,outcome,[1],inactive
same,outcome,[2],inactive
same,outcome,[3],inactive
same,outcome,[4],inactive
same,outcome,[5],inactive
same,outcome,[6],inactive
same,outcome,[7],inactive
Nc1cc(Cl)c([N+](=O)[O-])cc1O,outcome,[1],inactive
same,outcome,[2],inactive
same,outcome,[3],inactive
same,outcome,[4],inactive
same,outcome,[5],inactive
same,outcome,[6],inactive
same,outcome,[7],inactive
O=C(O)C(S)C(S)C(=O)O (stereo unspecified),outcome,[1],inactive
same,outcome,[2],inactive
same,outcome,[3],inactive
same,outcome,[4],inactive
same,outcome,[5],inactive
same,outcome,[6],inactive
same,outcome,[7],inactive
NC(N)=NCc1cccc(I)c1,outcome,[1],inactive
same,outcome,[2],inactive
same,outcome,[3],inactive
same,outcome,[4],inactive
same,outcome,[5],inactive
same,outcome,[6],inactive
same,outcome,[7],inactive
same,outcome,THRB (gene 7068) [8],inactive
same,outcome,[9],inactive
same,outcome,THRB (gene 7068) [10],inactive
same,outcome,[11],inactive
same,outcome,[12],inactive
CCCCN=C(N)N=C(N)N,outcome,[1],inactive
same,outcome,[2],inactive
same,outcome,[3],inactive
same,outcome,[4],inactive
same,outcome,[5],inactive
same,outcome,[6],inactive
same,outcome,[7],inactive
O=C1C(=O)c2ncccc2-c2cccnc21,outcome,[1],inactive
same,AC50,[2],1.01 µM (active)
same,AC50,[3],1.08 µM (active)
same,AC50,[4],5.12 µM (active)
same,AC50,[5],0.599 µM (active)
same,outcome,[6],inactive
same,AC50,[7],0.96 µM (active)
same,outcome,THRB (gene 7068) [8],inactive
same,AC50,[9],5.41 µM (active)
same,outcome,THRB (gene 7068) [10],inactive
same,outcome,[11],inactive
same,outcome,[12],inactive
